Experimental data: ChEMBL document CHEMBL3988442, “University of Dundee, Small-Polar-MMV Screening Library” (2021)
For some of these results: Measured potencies and affinities stand elsewhere.

Columns and labels:
Parameters in all cases: scale not given: direction of the effect not stated beside the values
[1] = molecular target: Protein translocase subunit SecA (Escherichia coli (strain K12)) (UniProt P10408); test: Assay to Identify E. coli SecA ATPase Inhibitors; type: functional; conditions: 30 µM
[2] = molecular target: T1, Ubiquitin-activating enzyme e1, putative (Leishmania donovani (strain BPK282A1)) (UniProt E9BSI1); test: Leishmania donovani Ubiquitin Activating Enzyme (LdE1); type: functional; conditions: 30 µM
T1 sequence (whole entry): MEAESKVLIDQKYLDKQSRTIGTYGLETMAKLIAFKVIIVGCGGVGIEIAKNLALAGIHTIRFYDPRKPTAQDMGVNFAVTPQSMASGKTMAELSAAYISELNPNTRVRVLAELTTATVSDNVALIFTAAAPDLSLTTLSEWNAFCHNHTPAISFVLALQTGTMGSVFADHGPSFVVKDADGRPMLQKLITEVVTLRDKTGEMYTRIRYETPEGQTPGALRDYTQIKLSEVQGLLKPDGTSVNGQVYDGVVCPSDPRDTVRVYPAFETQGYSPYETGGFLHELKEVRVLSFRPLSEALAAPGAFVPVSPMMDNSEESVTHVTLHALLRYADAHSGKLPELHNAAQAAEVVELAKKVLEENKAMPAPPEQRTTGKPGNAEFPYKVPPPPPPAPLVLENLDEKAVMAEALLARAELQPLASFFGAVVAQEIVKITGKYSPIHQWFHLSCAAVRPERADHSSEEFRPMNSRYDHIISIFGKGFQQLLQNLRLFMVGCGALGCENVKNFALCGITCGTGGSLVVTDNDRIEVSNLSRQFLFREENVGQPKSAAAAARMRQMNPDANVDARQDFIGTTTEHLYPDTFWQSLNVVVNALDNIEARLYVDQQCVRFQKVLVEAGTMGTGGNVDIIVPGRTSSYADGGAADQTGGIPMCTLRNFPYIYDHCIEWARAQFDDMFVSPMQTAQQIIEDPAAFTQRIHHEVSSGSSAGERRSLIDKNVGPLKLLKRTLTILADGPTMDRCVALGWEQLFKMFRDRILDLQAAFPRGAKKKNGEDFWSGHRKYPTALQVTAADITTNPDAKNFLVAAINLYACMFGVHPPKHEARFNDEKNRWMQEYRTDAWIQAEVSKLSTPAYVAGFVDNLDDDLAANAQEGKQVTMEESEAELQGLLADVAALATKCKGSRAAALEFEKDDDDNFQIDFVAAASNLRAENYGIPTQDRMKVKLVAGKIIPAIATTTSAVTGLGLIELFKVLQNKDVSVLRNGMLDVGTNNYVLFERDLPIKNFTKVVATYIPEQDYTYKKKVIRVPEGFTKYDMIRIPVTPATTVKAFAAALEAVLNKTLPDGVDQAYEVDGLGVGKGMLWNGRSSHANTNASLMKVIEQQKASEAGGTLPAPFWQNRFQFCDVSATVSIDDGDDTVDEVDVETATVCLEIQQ

[3] = molecular target: AMP-activated protein kinase, AMPK (Homo sapiens) (UniProt P54646+O43741+P54619+Q9UGJ0+Q9Y478+Q13131+Q9UGI9); test: AMP-dependent Kinase enzyme assay. An in vitro enzyme assay that detects ADP turnover that is directly proportional to AMPK activity. This uses naive AMPK that is activated during the assay with MK-8722; type: functional; conditions: 30 µM
[4] = molecular target: Sialic acid-binding Ig-like lectin 9 (Homo sapiens) (UniProt Q9Y336); test: Hs-Siglec9 ALPHAscreen SOP 20170721; conditions: 10 µM
Trypanosoma cruzi = test: Trypanosoma cruzi phosphomannomutase and mannose-1-phosphate guanylyltransferase assay; type: functional; conditions: 10 µM
[5] = molecular target: T2, Arginase-2, mitochondrial (Homo sapiens) (UniProt P78540); test: in vitro enzyme assay to detect the production of urea directly proportional to the activity of Arginase II; type: functional; conditions: 33.3 µM; also: in the data most compounds retested in dose-response had high values
T2 sequence (whole entry): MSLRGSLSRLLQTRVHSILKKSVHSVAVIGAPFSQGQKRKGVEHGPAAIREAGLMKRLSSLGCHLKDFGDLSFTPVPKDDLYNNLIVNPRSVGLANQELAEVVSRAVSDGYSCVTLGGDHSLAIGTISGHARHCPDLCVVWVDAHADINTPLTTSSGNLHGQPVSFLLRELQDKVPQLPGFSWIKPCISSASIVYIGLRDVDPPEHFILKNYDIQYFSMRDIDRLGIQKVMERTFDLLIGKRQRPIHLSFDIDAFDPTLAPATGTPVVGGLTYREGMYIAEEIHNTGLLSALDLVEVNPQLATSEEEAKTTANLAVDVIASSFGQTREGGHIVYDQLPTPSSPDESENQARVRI

[6] = molecular target: T3, Proteasome subunit beta (Trypanosoma cruzi) (UniProt O96673); test: Trypanosoma cruzi proteasome chymotrypsin-like activity (TcProtChymo) assay.; also: in the data most compounds retested in dose-response had high values; type: functional; conditions: 9.37 µM
T3 sequence (whole entry): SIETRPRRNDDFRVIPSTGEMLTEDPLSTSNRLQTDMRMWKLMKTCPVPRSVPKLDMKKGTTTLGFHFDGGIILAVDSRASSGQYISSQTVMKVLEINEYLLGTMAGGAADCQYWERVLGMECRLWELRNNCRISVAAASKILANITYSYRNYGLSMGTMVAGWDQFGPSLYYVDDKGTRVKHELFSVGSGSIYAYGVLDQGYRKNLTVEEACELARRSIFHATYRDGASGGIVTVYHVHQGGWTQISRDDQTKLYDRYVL

Homo sapiens = species: Homo sapiens; test: To identify inhibition of the IFN signalling (Jak-Stat) pathway via expression of an eGFP reporter gene under the control of an IFN-stimulated response element (ISRE) containing MxA promoter.; type: functional; conditions: 30 µM
[7] = molecular target: T4, Tyrosyl-tRNA synthetase, putative (Trypanosoma cruzi (strain CL Brener)) (UniProt Q4DSP6); test: Trypanosoma cruzi tyrosyl tRNA synthetase (TcYRS) _High Tyrosine SOP; type: functional; conditions: 30 µM; also: in the data most compounds retested in dose-response had high values
T4 sequence (whole entry): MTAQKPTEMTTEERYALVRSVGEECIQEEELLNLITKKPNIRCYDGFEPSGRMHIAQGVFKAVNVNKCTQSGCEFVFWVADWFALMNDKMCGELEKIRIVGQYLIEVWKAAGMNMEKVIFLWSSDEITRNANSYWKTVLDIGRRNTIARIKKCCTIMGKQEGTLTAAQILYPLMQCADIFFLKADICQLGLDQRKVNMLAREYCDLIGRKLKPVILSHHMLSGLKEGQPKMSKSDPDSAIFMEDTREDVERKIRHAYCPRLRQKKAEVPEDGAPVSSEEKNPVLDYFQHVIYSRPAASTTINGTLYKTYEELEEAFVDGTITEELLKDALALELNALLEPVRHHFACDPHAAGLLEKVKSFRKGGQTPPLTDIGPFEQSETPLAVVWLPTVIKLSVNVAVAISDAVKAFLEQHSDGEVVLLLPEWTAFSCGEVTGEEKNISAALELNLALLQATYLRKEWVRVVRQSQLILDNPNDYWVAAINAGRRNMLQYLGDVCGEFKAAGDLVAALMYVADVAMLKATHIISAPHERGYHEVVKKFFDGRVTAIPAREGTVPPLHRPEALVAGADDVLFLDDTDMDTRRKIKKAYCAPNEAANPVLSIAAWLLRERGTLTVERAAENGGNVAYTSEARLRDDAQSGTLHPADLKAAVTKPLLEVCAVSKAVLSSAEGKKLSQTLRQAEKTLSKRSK

[8] = molecular target: T4, Tyrosyl-tRNA synthetase, putative (Trypanosoma cruzi (strain CL Brener)); test: Trypanosoma cruzi tyrosyl tRNA synthetase (TcYRS) SOP; type: functional; conditions: 30 µM
[9] = molecular target: Chromo domain-containing protein 1 (Saccharomyces cerevisiae (strain ATCC 204508 / S288c) (Baker's yeast)) (UniProt P32657); test: ScCHD-1 Enzyme Inhibition Assay; type: functional; conditions: 30 µM; also: in the data most compounds retested in dose-response had high values
Chain of Chromo domain-containing protein 1 (Saccharomyces cerevisiae (strain ATCC 204508 / S288c) (Baker's yeast)) (P32657 whole entry, the tested form may be a part): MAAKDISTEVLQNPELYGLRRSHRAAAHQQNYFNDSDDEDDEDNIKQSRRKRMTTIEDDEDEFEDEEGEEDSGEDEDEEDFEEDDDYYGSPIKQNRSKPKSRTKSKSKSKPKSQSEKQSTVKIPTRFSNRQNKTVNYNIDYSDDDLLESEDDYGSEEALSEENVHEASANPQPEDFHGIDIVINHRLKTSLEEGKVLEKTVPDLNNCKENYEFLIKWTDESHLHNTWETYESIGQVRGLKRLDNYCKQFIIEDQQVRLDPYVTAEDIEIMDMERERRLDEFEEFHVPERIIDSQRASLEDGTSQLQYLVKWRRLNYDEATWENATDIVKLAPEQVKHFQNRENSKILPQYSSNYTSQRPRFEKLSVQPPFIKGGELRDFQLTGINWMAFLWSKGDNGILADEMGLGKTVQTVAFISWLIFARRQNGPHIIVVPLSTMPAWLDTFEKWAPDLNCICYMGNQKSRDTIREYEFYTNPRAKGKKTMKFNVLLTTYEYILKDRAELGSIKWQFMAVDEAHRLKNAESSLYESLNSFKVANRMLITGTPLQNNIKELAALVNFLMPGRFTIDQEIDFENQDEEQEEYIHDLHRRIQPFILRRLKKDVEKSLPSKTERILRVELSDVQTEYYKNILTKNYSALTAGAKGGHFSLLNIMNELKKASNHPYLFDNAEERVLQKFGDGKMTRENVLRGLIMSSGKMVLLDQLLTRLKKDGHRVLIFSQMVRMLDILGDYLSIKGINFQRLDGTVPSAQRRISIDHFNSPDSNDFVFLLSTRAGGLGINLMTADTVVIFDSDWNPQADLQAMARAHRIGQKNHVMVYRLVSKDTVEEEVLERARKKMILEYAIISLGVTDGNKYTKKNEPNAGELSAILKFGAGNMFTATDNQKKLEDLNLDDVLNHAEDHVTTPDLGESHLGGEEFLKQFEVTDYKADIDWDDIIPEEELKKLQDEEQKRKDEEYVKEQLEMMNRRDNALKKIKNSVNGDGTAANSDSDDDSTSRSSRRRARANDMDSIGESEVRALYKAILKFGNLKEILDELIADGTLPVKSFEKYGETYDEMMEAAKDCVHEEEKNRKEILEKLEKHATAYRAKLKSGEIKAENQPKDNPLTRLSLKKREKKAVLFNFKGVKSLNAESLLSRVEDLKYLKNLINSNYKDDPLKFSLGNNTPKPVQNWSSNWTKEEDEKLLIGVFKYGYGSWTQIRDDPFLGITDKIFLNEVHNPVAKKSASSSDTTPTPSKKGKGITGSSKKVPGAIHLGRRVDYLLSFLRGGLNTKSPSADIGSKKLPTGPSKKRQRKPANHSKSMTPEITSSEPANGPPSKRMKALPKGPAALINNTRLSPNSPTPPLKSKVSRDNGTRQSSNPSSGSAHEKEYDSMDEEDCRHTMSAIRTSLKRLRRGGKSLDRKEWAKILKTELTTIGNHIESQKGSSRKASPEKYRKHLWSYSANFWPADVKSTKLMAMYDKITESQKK

Chain of Sialic acid-binding Ig-like lectin 9 (Homo sapiens) (Q9Y336 whole entry): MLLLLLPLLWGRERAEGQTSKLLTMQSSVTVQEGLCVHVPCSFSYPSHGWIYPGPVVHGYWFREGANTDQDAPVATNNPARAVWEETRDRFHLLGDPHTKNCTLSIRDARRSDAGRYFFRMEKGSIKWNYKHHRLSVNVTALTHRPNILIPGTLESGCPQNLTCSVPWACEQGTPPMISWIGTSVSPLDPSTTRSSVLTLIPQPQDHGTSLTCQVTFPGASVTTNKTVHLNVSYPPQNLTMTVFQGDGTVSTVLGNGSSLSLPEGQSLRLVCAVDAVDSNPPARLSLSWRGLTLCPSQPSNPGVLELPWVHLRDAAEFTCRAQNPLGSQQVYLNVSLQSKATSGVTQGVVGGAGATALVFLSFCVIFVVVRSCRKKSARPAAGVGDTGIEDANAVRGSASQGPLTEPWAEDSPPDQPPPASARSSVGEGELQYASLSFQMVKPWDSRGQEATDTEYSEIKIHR
Chain of Protein translocase subunit SecA (Escherichia coli (strain K12)) (P10408 whole entry): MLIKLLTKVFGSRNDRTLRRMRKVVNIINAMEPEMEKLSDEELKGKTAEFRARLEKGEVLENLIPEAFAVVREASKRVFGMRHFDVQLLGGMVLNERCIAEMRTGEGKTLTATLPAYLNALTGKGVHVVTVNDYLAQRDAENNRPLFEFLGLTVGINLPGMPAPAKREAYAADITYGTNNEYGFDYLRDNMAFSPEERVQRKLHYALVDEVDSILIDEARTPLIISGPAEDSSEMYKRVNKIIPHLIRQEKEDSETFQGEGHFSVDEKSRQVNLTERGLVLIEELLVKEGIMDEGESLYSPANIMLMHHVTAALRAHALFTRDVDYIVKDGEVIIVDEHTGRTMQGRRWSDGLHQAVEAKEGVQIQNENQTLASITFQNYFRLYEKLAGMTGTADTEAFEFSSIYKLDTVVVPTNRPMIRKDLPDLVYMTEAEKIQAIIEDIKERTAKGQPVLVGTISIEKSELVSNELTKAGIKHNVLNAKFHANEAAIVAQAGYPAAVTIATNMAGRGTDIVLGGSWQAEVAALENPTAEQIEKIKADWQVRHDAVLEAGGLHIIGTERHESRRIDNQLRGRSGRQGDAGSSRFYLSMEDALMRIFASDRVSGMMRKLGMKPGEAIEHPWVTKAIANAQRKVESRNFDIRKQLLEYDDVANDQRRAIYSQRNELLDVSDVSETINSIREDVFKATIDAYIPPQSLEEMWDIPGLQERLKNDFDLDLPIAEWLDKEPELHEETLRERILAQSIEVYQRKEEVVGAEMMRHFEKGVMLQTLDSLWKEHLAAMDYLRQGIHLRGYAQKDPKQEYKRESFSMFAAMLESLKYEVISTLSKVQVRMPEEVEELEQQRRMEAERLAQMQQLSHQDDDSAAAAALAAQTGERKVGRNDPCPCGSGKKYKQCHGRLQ

| Structure (SMILES) | Percent Effect [1] [%] | Percent Effect [2] [%] | Percent Effect [3] [%] | Percent Effect [4] [%] | Percent Effect (Trypanosoma cruzi) [%] | Percent Effect [5] [%] | Percent Effect [6] [%] | Percent Effect (Homo sapiens) [%] | Percent Effect [7] [%] | Percent Effect [8] [%] | Percent Effect [9] [%] |
| --- | --- | --- | --- | --- | --- | --- | --- | --- | --- | --- | --- |
| Cc1cc(O)c(OCC(=O)/N=c2\[nH]cc(C)s2)cn1 | -5.77 | 18.4 | 3.17 | 0.981 | 3.6 | -5.92 | 5.85 | -4.26 | 5.32 | 10.4 | -2.08 |
| c1sc(C2CCCC2)nc1CN1CCn2c(nnc2C2CC2)C1 | -6.12 | 5.41 | 0.718 | -3.09 | -2.14 | -0.554 | 10.4 | 37.1 | 10.9 | 15.8 | -4.21 |
| Cc1nn(C)c(Cl)c1C1CCCN1C(=O)c1ccc2nncn2c1 (stereo unspecified) | -3.02 | 0 | 2.19 | -4.7 | -4.25 | 0 | 3.6 | -2.92 | -4.43 | -6.17 | -0.833 |
| c1cnc(N2CCCC(NCc3cccc4c3OCCO4)C2)nc1 (stereo unspecified) | -0.886 | -5.41 | -2.02 | -1.18 | 3.87 | -4.81 | 7.21 | 10.1 | 4.43 | 3.7 | -2.9 |
| CSCC(C)(O)CNC(=O)c1cc(Br)ccc1Cl (stereo unspecified) | -6.56 | 2.74 | -10.3 | 29.6 | 9.01 | -4.54 | 18.1 | 10.3 | 3.23 | 17.5 | 34.8 |
| Cc1c(C(=O)NC(CN2CCCC2=O)c2ccccc2)cnn1C (stereo unspecified) | 0.252 | 10.5 | 1.96 | -5.31 | -4.7 | 6.9 | 7.69 | 19 | 3.43 | 9.76 | -6.11 |
| Cc1n[nH]c(C2CN(C(=O)c3cc(C4CC4)[nH]n3)CCO2)n1 (stereo unspecified) | -3.77 | 13 | 3.73 | 15.3 | -0.0979 | 0.632 | 9.78 | -11 | 5.71 | 11.8 | -11.2 |
| Cc1ncsc1C(=O)NCCn1nc(C2CCNC2)c2cccnc21 (stereo unspecified) | -1.57 | -2.67 | 5.57 | 1.22 | 2.17 | 0.699 | 3.26 | -2.08 | 0 | 6.41 | 1.51 |
| O=C(CCc1ccsc1)N1CCC(Cc2ccc(CO)cc2)C1 (stereo unspecified) | 2.19 | 4.17 | -0.478 | -3.78 | -6.9 | 3.53 | 12.5 | -1.24 | 3.16 | 7.69 | -1.32 |
| NS(=O)(=O)CCNC(=O)c1nnn(-c2ccc(F)cc2)c1C1CC1 | -0.864 | 8.11 | -3.7 | 0.877 | 3.91 | 14.6 | 19.5 | -4.31 | 9.9 | 15.8 | -4.04 |
| CN(C)C(=O)N1CCN(Cc2ccccc2)[C@@H]2CS(=O)(=O)C[C@@H]21 | -0.429 | 2.7 | -4.73 | 3.84 | 4.25 | -1.43 | 10.9 | 4.04 | 7.94 | 17.1 | -3.7 |
